Source: PubChem BioAssay (NCATS)
Records with an inconclusive call do not appear. Activity calls are given as the source filed them. Unless noted, calls come from the whole dose curve; as a rule, active = well fitted curve in the direction sought with a large enough effect; inconclusive = small, poorly fitted or top-dose-only effect, or another doubt; inactive = no such curve, though single readings can be large; an effect the other way counts as inactive or inconclusive.

Assays:
[1] = AP1 Signaling Pathway (AID 357; active = well fitted curve in either direction with a large enough effect, not every such curve was filed as active;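 note: ME-180 reporter cells stimulated with EGF at its EC50 level; % is set by controls: 0 for no effect and ±100 for the full control effect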); details: ME-180 AP-1-bla reporter, EGF-induced, beta-lactamase ratio, 5 h; at 17.2 µM (top of the series) unless noted
Outline: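 First, ME-180 AP-1-bla cells were cultured overnight at 37 °C in low-serum Opti-MEM. Next, titrated compounds with EC50 EGF were incubated 5 hours. Finally, CCF4 was added for 2.5 hours and the 460/530 nm ratio recorded.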

[2] = molecular target: Cytochrome P450 1A2 (Homo sapiens) (UniProt P05177); experiment: p450-cyp1a2 (AID 410; calls by dose curve;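 note: -100% = full effect of reference inhibitor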)
Outline: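 Luminescent readout of luciferin formed from Luciferin-ME by human CYP1A2; data normalized against complete inhibition by 57 uM furafylline. Enzyme 20nM, substrate 100uM at Km, 100mM KPO4 buffer, 60 min reaction at room temperature.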

[3] = molecular target: Glucocorticoid receptor (Homo sapiens) (UniProt P04150); experiment: GR-GFP Redistribution (AID 450;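 active = compounds whose dose series gives a full or clear partial fitted curve of increased nuclear translocation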; note: potency is the fitted concentration of half-maximal effect); details: U2OS GR-GFP nuclear translocation, laser cytometry, 2 h
[4] = molecular target: Glucocorticoid receptor (Homo sapiens) (UniProt P04150); experiment: GR-EFC Redistribution (AID 451; calls by dose curve; note: potency is the fitted concentration of half-maximal effect); details: CHO-K1 GR-EFC translocation, beta-gal luminescence, 2 h
Outline: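 CHO-K1 cells expressing nuclear EA and GR-ED fragments of b-gal; compounds titrated up to 46 uM final, 2 h at 37 C. GR nuclear translocation read as complemented b-gal luminescence after 1 h RT detection.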

[5] = molecular target: 3',5'-cyclic-AMP phosphodiesterase 4B (Homo sapiens) (UniProt Q07343); experiment: qHTS Assay for Inhibitors of PDE-IV (AID 607; active = well fitted activation curve with a large enough effect in the main read-out, with a control signal flat, not every such curve was filed as active; note: % of control where 0% means no effect)
Outline: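 ACTOne HEK293 cells carry a modified cAMP-gated CNG channel and express endogenous PDE4; plated 1000 cells/well, compounds up to 22.9 uM final. Membrane-potential dye fluorescence (ex 535/em 590) was read; parental cells received 10 uM forskolin + 100 uM RO 20-1724.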

[6] = molecular target: Cytochrome P450 2C9 (Homo sapiens) (UniProt P11712); experiment: qHTS Assay for Inhibitors and Substrates of Cytochrome P450 2C9 (AID 883); note: % is set by controls: 0 for no effect and ±100 for the full control effect; nearly all actives have a fitted effect of over 60% in size
Outline: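 Signal: luciferase luminescence reporting luciferin produced by CYP2C9. Conditions: 10nM enzyme, Luciferin-H 100uM at KM, 25mM KPO4, 37C, 60 min NADPH-driven reaction. Reference: 57uM sulphaphenazole as 100% inhibition.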

[7] = molecular target: Cytochrome P450 2D6 (Homo sapiens) (UniProt P10635); experiment: qHTS Assay for Inhibitors and Substrates of Cytochrome P450 2D6 (AID 891); note: nearly all actives have a fitted effect of over 60% in size; note: potency is the fitted concentration of half-maximal effect
Outline: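 Human CYP2D6 (5 nM) with 30 uM Luciferin-ME EGE (at Km) in 100 mM KPO4, compound preincubated 10 min, then NADPH regeneration system for 60 min at room temperature. Luciferin read by luminescence; normalized to 1.43 uM quinidine.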

[8] = molecular target: Cytochrome P450 2C19 (Homo sapiens) (UniProt P33261); experiment: qHTS Assay for Inhibitors and Substrates of Cytochrome P450 2C19 (AID 899); note: % is set by controls: 0 for no effect and ±100 for the full control effect; nearly all actives have a fitted effect of over 60% in size
Outline: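 Signal comes from luciferase acting on luciferin released by CYP2C19-mediated hydroxylation of Luciferin-H EGE, 10uM (KM). Assay mix: 5nM enzyme, 50mM KPO4; 60 min at 37C with NADPH regeneration. Data normalized against 57uM ketoconazole.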

[9] = NFAT Signaling Pathway (AID 444; active = well fitted curve in either direction with a large enough effect, not every such curve was filed as active;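 note: carbachol stimulus at about its EC50 of 1 µM final; % is set by controls: 0 for no effect and ±100 for the full control effect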); details: Jurkat NFAT-bla M1, carbachol, beta-lactamase ratio, 5 h; at 17.2 µM (top of the series) unless noted
Outline: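 Jurkat cells with NFAT-driven β-lactamase reporter and co-expressed M1 receptor, stimulated with carbachol (final 1 uM, ~EC50), compound titration, 5 h at 37 °C. CCF4 loaded 1 h at RT; 460/530 nm ratio gave %activity and AC50.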

[10] = molecular target: Mitogen-activated protein kinase 10 (Mus musculus) (UniProt Q61831); experiment: JNK3 AlphaScreen Assay (AID 530; active = well fitted curve in either direction with a large enough effect, not every such curve was filed as active;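 note: kinase came from lysate of stimulated human HepG2 cells; signal reports phosphorylation of biotinylated GST-cJun 1-79 at Ser73 with 10 µM ATP; % is set by controls: 0 for no effect and ±100 for the full control effect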)
Outline: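 Pre-activated (IL-1β/TNFα) JNK3 in HepG2 lysates phosphorylates biotin-GST-cJun(1-79), 10 uM ATP; anti-phospho-cJun(Ser73) AlphaScreen read at room temperature, pH 7.6 Tris buffer. Compounds pre-incubated 15 min as titrations.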

[11] = Stat Signaling Pathway (AID 446; active = well fitted curve in either direction with a large enough effect, not every such curve was filed as active;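 note: ME-180 cervical cancer cells given 40 pM IL-6 alongside compound; SIE-controlled beta-lactamase reporter measured as 460/530 nm FRET emission ratio; % is set by controls: 0 for no effect and ±100 for the full control effect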)
Outline: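 ME-180 SIE-bla cells; overnight plating; cpd + IL-6 40 pM, 5 h, 37 C; LiveBLAzer 2.5 h RT; 460/530 nm emission ratio. Normalized to 300 pM IL-6 and 125 nM JAK inhibitor controls.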

[12] = molecular target: Cytochrome P450 3A4 (Homo sapiens) (UniProt P08684); experiment: qHTS Assay for Activators of Cytochrome P450 3A4 (AID 885); note: nearly all actives have a fitted effect of over 65% in size
Outline: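 20nM CYP3A4 + 25uM Luciferin-PPXE (=KM), 200mM KPO4; cpd 10 min RT; NADPH regen, 60 min RT; stop w/ detection buffer, 20 min; luminescence. Normalized to 57 uM ketoconazole.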

[13] = qHTS Assay for Identification of Small Molecule Antagonists for NFkB Signaling Pathway (AID 895; active = well fitted inhibition curve with a large enough effect in the signal ratio, with a control signal flat, not every such curve was filed as active; the % refers to the signal ratio; note: potency is the fitted concentration of half-maximal effect)
Outline: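 ME-180 NFkB-bla cells (beta-lactamase under NFkB response element), plated overnight, treated with compound then 10 pM TNF alpha (about EC50) for 5 hrs at 37 C. LiveBLAzer FRET read at 460/530 nm emission, 405 nm excitation.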

[14] = qHTS Assay for Identification of Small Molecule Agonists for Thrombopoietin (TPO) Signaling Pathway (AID 917); note: % is set by controls: 0 for no effect and ±100 for the full control effect
Outline: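 We measured Glycoprotein IIb promoter–luciferase output in IL-3-starved Ba/F3 murine cells expressing the human TPO receptor after 24 hrs at 37 C with compounds and 26 pM TPO.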

[15] = molecular target: Muscarinic acetylcholine receptor M1 (Rattus norvegicus) (UniProt P08482); experiment: qHTS Assay for Antagonists of Acetylcholine Muscarinic M1 Receptor: Kinetic Measurement of Intracellular Calcium Response (AID 943);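 note: Fluo-4 calcium signal as peak divided by basal fluorescence over 4 min; nearly all actives have a fitted effect of over 75% in size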
Outline: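 Rat M1-CHO cells, 2000/well, overnight → Fluo-4 no-wash dye with probenecid, 1 h 37C → compound 10 min, room temp → basal read 6 s → carbachol EC80 (100 nM) → 4 min kinetic read; peak/basal.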

[16] = molecular target: Pyruvate kinase PKM (Homo sapiens) (UniProt P14618); experiment: qHTS Assay for Activators of Human Muscle Pyruvate Kinase (AID 954; active = well fitted curve in the direction sought with a large enough effect, not every such curve was filed as active;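 note: 0% = uninhibited enzyme and -100% = no enzyme or full thiadiazolimine inhibition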)
Outline: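 Luminescence from a luciferase ATP-detection/stop reagent reported PKM2 activity. Reactions contained 0.1 nM purified human enzyme, 0.5 mM PEP, 0.1 mM ADP and 7 mM MgCl2 at pH 7.2, run 1 h at RT.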

[17] = molecular target: Alpha-galactosidase (Coffea arabica) (UniProt Q42656); experiment: Counterscreen for Glucocerebrosidase Inhibitors: qHTS Assay for Coffee Bean alpha-Galactosidase at pH 4.5 (AID 957);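 note: plate controls were enzyme alone for no effect and no enzyme for full effect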
Outline: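 Coffee bean alpha-galactosidase 2 nM, substrate 4-MU-alpha-Gal 80 uM, pH 4.5 citrate/Tween-20, 20 min RT. Cpd titration 0.7 nM–77 uM. Stop pH 10, fluorescence 365/440 nm; Hill-equation AC50.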

[18] = molecular target: Alpha-galactosidase A (Homo sapiens) (UniProt P06280); experiment: Counterscreen for Glucocerebrosidase Inhibitors: qHTS Assay for Human alpha-Galactosidase at pH 4.5 (AID 992); note: 0% is about no effect
Outline: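 Enzyme at 2 nM final was combined with compound (0.7 nM to 77 uM) and 80 uM 4-methylumbelliferyl alpha-D-galactopyranoside in 50 mM citric acid, 0.005% Tween-20, pH 4.5. After 20 min at room temperature, fluorescence was read (Ex 365/Em 440 nm); AC50 came from Hill fits.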

[19] = molecular target: Alpha-galactosidase (Coffea arabica) (UniProt Q42656); experiment: Counterscreen for Glucocerebrosidase Inhibitors: qHTS Assay for Coffee Bean alpha-Galactosidase at pH 5.9 (AID 998);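 note: plate controls were uninhibited enzyme for no effect and no-enzyme basal signal for full effect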
Outline: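 Green coffee bean enzyme (2 nM) with 4-methylumbelliferyl alpha-D-galactopyranoside (80 uM) in 50 mM citric acid, 0.005% Tween-20, pH 5.9, 20 min at room temperature; compounds 0.7 nM–77 uM. Stopped at pH 10, fluorescence Ex365/Em440; Hill-fit AC50.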

[20] = molecular target: Guanine nucleotide-binding protein G(i) subunit alpha-1 (Homo sapiens) (UniProt P63096); experiment: qHTS Assay for Inhibitors of RGS12 GoLoco Motif Activity (Green Fluorophore) (AID 879);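 note: 0% = labeled peptide with Gαi1 and full inhibition = labeled peptide alone without protein; negative values mean loss of peptide binding seen as reduced polarization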
Outline: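 Fluorescence polarization assay: 50 nM Gαi1 with 10 nM FITC-labeled RGS12 GoLoco peptide in 10 mM Tris pH 7.5, 150 mM NaCl, 0.1 mM GDP, 0.05% NP40, 10 min at room temperature with compound.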

[21] = qHTS Assay for Identification of Small Molecule Antagonists for Thrombopoietin (TPO) Signaling Pathway (AID 918); details: TPO-dependent cell signaling reporter, antagonist mode; note: potency is the fitted concentration of half-maximal effect; nearly all actives have a fitted effect of over 60% in size
Outline: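 Ba/F3 (murine, hTPO-R, GPIIb-luc reporter); overnight IL-3 withdrawal; cpd + TPO 26 pM final (EC50); 24 h 37 C/5% CO2; Steadylite luminescence after 10 min RT.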

[22] = molecular target: Muscarinic acetylcholine receptor M1 (Rattus norvegicus) (UniProt P08482); experiment: qHTS Assay for Antagonists of Acetylcholine Muscarinic M1 Receptor: Measurement of IP-One Response (AID 944); note: nearly all actives have a fitted effect of over 75% in size
Outline: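 M1-CHO (rat), 2000 cells/well, overnight recovery; cpd 10 min; carbachol EC80 (200 nM), 30 min, HEPES buffer + 50 mM LiCl pH 7.4; IP-One HTRF, Ex 337, Em 620/665 nm.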

Sequence of Muscarinic acetylcholine receptor M1 (Rattus norvegicus) (P08482 whole entry, looked up): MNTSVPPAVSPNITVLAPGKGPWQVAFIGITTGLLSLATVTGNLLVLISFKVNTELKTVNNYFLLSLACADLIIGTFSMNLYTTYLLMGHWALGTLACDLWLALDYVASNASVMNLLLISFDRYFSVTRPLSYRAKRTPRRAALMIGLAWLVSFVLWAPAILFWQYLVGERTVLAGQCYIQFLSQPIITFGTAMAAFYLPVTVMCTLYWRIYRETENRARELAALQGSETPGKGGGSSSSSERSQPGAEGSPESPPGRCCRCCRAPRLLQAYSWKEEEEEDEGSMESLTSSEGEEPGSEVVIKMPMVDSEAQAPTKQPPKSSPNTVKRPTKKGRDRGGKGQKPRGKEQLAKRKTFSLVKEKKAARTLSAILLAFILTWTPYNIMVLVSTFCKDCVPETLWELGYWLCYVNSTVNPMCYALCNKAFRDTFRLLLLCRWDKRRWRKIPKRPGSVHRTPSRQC
Sequence of Alpha-galactosidase (Coffea arabica) (Q42656 whole entry, looked up): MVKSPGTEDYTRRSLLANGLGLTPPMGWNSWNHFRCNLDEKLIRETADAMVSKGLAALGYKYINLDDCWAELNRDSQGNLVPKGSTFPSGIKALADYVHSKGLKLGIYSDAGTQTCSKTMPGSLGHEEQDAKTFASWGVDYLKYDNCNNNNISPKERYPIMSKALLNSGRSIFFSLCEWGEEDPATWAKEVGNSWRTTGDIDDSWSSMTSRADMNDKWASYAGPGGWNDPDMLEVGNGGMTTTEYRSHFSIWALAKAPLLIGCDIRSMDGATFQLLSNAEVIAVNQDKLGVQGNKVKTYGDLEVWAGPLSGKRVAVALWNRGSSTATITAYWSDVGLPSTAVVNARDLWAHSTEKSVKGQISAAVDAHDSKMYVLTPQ
Sequence of Glucocorticoid receptor (Homo sapiens) (P04150 whole entry, looked up, the tested form may be a part): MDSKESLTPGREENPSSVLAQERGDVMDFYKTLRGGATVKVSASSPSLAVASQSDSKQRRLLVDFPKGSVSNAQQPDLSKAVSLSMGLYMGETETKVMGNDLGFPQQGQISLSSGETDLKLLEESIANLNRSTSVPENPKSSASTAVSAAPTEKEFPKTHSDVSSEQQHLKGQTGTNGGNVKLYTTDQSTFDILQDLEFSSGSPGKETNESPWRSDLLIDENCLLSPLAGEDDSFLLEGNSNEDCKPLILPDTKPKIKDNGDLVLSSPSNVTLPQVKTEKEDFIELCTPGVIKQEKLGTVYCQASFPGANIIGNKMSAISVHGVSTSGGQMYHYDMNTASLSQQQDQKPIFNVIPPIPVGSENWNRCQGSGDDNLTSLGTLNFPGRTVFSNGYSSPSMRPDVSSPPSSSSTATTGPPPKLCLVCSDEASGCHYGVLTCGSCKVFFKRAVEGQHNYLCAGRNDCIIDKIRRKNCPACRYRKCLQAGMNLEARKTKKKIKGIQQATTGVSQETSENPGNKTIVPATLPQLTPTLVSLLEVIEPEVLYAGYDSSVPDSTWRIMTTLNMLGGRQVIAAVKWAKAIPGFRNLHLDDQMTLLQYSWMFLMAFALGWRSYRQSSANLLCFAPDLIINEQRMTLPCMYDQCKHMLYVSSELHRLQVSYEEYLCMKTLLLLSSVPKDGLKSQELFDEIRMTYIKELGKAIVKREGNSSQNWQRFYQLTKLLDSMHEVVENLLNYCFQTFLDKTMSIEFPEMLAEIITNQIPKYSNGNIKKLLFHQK
Sequence of Cytochrome P450 1A2 (Homo sapiens) (P05177 whole entry, looked up): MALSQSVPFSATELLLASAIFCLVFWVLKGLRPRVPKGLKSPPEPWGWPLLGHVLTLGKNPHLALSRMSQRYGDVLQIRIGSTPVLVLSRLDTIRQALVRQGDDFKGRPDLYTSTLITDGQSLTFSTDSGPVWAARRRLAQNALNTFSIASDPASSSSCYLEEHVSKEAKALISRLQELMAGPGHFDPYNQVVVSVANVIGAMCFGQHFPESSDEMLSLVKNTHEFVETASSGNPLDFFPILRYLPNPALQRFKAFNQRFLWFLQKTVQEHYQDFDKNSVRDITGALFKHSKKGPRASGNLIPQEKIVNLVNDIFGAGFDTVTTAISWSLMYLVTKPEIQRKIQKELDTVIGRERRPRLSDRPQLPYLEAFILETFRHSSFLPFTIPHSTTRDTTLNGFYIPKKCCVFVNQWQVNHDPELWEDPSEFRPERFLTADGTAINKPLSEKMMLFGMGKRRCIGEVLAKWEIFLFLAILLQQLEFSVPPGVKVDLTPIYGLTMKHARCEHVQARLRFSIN
Sequence of Alpha-galactosidase A (Homo sapiens) (P06280 whole entry, looked up): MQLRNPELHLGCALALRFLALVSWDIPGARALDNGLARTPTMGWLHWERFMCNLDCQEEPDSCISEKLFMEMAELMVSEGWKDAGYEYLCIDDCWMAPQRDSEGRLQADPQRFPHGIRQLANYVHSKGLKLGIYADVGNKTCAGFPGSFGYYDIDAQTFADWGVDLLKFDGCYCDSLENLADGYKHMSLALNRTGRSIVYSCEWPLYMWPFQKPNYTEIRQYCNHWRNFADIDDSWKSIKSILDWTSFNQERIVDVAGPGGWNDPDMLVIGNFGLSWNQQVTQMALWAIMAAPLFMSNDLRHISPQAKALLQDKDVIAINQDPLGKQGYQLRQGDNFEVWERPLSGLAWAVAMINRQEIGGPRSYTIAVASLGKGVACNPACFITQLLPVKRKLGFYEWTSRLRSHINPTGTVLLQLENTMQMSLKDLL
Sequence of 3',5'-cyclic-AMP phosphodiesterase 4B (Homo sapiens) (Q07343 whole entry, looked up): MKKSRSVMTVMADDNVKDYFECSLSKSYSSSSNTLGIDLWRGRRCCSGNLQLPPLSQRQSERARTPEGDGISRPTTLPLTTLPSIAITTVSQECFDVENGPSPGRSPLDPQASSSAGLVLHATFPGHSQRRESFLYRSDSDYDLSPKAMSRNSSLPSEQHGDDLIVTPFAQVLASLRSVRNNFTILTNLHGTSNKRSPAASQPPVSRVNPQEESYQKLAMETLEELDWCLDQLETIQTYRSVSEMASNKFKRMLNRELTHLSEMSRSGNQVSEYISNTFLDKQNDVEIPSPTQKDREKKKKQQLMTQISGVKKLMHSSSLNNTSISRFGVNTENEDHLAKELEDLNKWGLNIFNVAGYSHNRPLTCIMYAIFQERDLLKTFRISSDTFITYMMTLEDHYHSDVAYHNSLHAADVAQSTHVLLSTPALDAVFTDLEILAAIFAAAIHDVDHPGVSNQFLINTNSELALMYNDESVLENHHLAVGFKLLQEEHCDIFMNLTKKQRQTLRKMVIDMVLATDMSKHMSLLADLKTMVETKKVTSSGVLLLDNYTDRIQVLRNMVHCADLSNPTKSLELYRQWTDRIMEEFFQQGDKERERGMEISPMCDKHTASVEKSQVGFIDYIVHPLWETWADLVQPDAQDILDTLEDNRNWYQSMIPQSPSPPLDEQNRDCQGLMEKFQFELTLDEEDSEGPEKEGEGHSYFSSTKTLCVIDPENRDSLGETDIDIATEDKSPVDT
Sequence of Pyruvate kinase PKM (Homo sapiens) (P14618 whole entry, looked up): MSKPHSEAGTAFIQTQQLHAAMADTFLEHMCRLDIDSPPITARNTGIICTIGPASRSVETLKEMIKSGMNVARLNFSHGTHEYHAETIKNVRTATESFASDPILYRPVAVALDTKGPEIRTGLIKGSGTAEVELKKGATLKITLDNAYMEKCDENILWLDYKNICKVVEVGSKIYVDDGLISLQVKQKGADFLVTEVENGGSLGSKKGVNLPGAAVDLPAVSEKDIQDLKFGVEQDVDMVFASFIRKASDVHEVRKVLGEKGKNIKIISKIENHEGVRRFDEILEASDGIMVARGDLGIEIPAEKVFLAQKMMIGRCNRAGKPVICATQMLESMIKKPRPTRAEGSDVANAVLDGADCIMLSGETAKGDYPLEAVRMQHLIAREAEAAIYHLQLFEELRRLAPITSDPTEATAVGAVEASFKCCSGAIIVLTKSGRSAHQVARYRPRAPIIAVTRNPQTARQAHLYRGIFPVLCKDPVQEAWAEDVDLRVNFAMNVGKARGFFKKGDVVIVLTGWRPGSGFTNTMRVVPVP
Sequence of Cytochrome P450 2D6 (Homo sapiens) (P10635 whole entry, looked up): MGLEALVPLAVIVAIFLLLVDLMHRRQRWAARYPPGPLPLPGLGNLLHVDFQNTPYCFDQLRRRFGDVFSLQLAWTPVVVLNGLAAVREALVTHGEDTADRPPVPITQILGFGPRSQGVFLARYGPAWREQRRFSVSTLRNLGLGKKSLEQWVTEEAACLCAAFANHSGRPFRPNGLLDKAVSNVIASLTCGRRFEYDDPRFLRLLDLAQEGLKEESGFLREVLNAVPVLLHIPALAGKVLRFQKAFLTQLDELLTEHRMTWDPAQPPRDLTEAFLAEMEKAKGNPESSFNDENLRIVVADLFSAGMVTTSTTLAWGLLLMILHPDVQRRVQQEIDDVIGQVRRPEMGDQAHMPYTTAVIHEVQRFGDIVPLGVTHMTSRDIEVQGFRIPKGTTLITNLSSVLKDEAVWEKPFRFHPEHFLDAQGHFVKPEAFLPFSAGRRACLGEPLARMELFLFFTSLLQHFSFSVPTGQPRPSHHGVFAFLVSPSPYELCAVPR
Sequence of Cytochrome P450 2C9 (Homo sapiens) (P11712 whole entry, looked up): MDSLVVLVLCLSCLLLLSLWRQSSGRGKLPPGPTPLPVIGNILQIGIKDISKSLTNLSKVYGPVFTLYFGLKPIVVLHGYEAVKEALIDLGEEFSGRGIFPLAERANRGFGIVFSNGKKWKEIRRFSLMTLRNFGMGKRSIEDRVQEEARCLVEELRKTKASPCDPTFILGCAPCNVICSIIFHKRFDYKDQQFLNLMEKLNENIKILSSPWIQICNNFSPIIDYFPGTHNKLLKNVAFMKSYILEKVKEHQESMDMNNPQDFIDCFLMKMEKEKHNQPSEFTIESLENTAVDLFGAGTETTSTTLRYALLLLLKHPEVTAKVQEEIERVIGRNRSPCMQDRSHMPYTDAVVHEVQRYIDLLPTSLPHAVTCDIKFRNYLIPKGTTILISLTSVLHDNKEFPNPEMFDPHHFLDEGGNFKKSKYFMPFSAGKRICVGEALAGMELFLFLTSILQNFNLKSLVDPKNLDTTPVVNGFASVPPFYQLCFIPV

COC[C@@H]1OC(=O)c2coc3c2[C@]1(C)C1=C(C3=O)[C@H]2CCC(=O)[C@]2(C)C[C@@H]1OC(C)=O
inactive: Potency [2] | Potency [3] > 46 µM | Potency [4] > 46 µM | outcome [5] | Potency [6] | Potency [7] | Potency [8]
active: activity change, negative = inhibition [1] -78.2% [at 38 µM]

CC1(C)[C@@H]2CC[C@]1(C)CN(CCC[N+](C)(C)C)C2
inactive: activity change, negative = inhibition [1] -4.07% [at 7.69 µM] | activity change, negative = inhibition [2] -6.8% [at 2.29 µM] | activity change, negative = inhibition [9] -12.6% [at 7.69 µM] | Potency [3] > 46 µM | Potency [4] > 9.22 µM | activity change, negative = inhibition [10] 0.443% [at 11.4 µM] | outcome [5]

O=c1[nH]c(=O)n(Cc2ccco2)c(O)c1C=NCCN1CCOCC1
inactive: activity change, negative = inhibition [1] 12.8% | activity change, negative = inhibition [9] -0.917% | outcome [11]

CC(=O)C1(c2ccccc2)CCNCC1
inactive: activity change, negative = inhibition [1] 6.36% | activity change, negative = inhibition [9] -17.3% | outcome [11]

CC(=O)[C@@]1(O)CC[C@H]2[C@@H]3CC=C4C[C@@H](O)CC[C@]4(C)[C@H]3CC[C@@]21C
inactive: activity change, negative = inhibition [1] 0.531% | activity change, negative = inhibition [9] 10.8% | outcome [11]

CCN(CC)C(=O)N[C@H]1C[C@H]2c3cccc4[nH]cc(c34)C[C@@H]2N(C)C1
active: Potency [7] 0.0398 µM
inactive: activity change, negative = inhibition [1] 9.81% [at 38 µM] | Potency [2] | activity change, negative = inhibition [9] 3.16% [at 38 µM] | outcome [11] | outcome [5] | Potency [6] | Potency [12] | Potency [13] | outcome [14] | Potency [15] | outcome [16] | outcome [17] | outcome [18] | outcome [19]

C[C@]1(C(=O)O)[C@@H]2CC[C@@H](O2)[C@@]1(C)C(=O)O
inactive: Potency [2] | Potency [4] > 46 µM | outcome [10] | outcome [5] | Potency [20] | Potency [8] | Potency [15] | Potency [22] | outcome [16] | outcome [17] | outcome [18] | outcome [19]
active: activity change, negative = inhibition [1] -103% [at 38 µM] | Potency [13] 6.31 µM | Potency [21] 5.01 µM

CC[C@H](CO)NC(=O)[C@@H]1C=C2c3cccc4c3c(cn4C)C[C@@H]2N(C)C1
inactive: activity change, negative = inhibition [1] -3.22% [at 38 µM] | Potency [2] | activity change, negative = inhibition [9] -10.9% [at 38 µM] | outcome [5] | Potency [13] | outcome [14] | outcome [16] | outcome [17] | outcome [18] | outcome [19]
